Source: PubChem BioAssay (NCI)
Where “and” joins values, the source holds several entries; their conditions need not be identical. Equal entries are not always repeated. The panel holds about 79,000 compounds, 15% with a hit somewhere; the sample as a whole holds those more often. A number with no mark means an inactive call. Calls of active or inactive are those of the source. Cut-off read from the data, not from the text of the source: active = growth inhibition above about 70%; inactive = the rest.

assay: NCI Yeast Anticancer Drug Screen. Data for the mlh1 rad18 strain (AID 175); conditions: S. cerevisiae mlh1 rad18 strain growth inhibition; at 5.0 µM (retest, dose inferred, filed as 0.5); hits give high values
Procedure: Growth inhibition of yeast strains with defined genetic alterations is measured as a screen for potential anti-cancer activity. Selected strains with alterations in DNA damage repair or cell cycle control were exposed to compounds and growth inhibition was measured relative to vehicle treated controls. The strain used in this assay is mlh1 rad18

**Q.** Which growth inhibition does the source give for `C(=P(c1ccccc1)(c1ccccc1)c1ccccc1)[P+](c1ccccc1)(c1ccccc1)c1ccccc1.[Cl][Fe]([Cl])([Cl])[Br]` here?
**A.** 99% (active)

**Q.** For `CC(=O)[O][Sn]([c]1ccccc1)([c]1ccccc1)[c]1ccccc1`, which growth inhibition is on record?
**A.** 100% (active)

**Q.** For `COc1cc([N+](=O)[O-])c2ncccc2c1[N+](=O)[O-]`, which growth inhibition is on record?
**A.** 13%

**Q.** Which growth inhibition does the source give for `CC1=C2C(=CC(C)(C)[C@@H]2O)C(=O)[C@](C)(O)C12CC2` here?
**A.** 35%

**Q.** For `Clc1cc[c]([Tl][c]2ccc(Cl)cc2)cc1`, which growth inhibition is on record?
**A.** 94% (active)

**Q.** With `COc1c[c]([Hg][O]C(C)=O)c(OC)c(NC(=O)CC(C)=O)[c]1[Hg][O]C(C)=O` as the compound, how does the growth inhibition read?
**A.** 95% (active)

**Q.** For `C[CH2][Sn]1([CH2]C)[O]S(=O)(=O)[O]1`, which growth inhibition is on record?
**A.** 12%

**Q.** For `NC(=O)c1cc([N+](=O)[O-])c(Cl)c([N+](=O)[O-])c1`, which growth inhibition is on record?
**A.** 57%

**Q.** For `COC1=C(Cl)C(=O)c2ccccc2C1=O`, which growth inhibition is on record?
**A.** 7%

**Q.** For `CC(C)CC[CH2][Pb]([CH2]CCC(C)C)([CH2]CCC(C)C)[O]C(=O)C(Cl)(Cl)Cl`, which growth inhibition is on record?
**A.** 6%

same assay, conditions: S. cerevisiae mlh1 rad18 strain growth inhibition; at 50.0 µM (retest, dose inferred, filed as 5.0); hits give high values

**Q.** With `C(=P(c1ccccc1)(c1ccccc1)c1ccccc1)[P+](c1ccccc1)(c1ccccc1)c1ccccc1.[Cl][Fe]([Cl])([Cl])[Br]` as the compound, how does the growth inhibition read?
**A.** 99% (active)

**Q.** For `CC(=O)[O][Sn]([c]1ccccc1)([c]1ccccc1)[c]1ccccc1`, which growth inhibition is on record?
**A.** 99% (active)

**Q.** For `COc1cc([N+](=O)[O-])c2ncccc2c1[N+](=O)[O-]`, which growth inhibition is on record?
**A.** 45%

**Q.** Which growth inhibition does the source give for `CC1=C2C(=CC(C)(C)[C@@H]2O)C(=O)[C@](C)(O)C12CC2` here?
**A.** 91% (active)

**Q.** For `Clc1cc[c]([Tl][c]2ccc(Cl)cc2)cc1`, which growth inhibition is on record?
**A.** 98% (active)

**Q.** Which growth inhibition does the source give for `COc1c[c]([Hg][O]C(C)=O)c(OC)c(NC(=O)CC(C)=O)[c]1[Hg][O]C(C)=O` here?
**A.** 95% (active)

**Q.** For `C[CH2][Sn]1([CH2]C)[O]S(=O)(=O)[O]1`, which growth inhibition is on record?
**A.** 88% (active)

**Q.** For `NC(=O)c1cc([N+](=O)[O-])c(Cl)c([N+](=O)[O-])c1`, which growth inhibition is on record?
**A.** 85% (active)

**Q.** With `COC1=C(Cl)C(=O)c2ccccc2C1=O` as the compound, how does the growth inhibition read?
**A.** 99% (active)

**Q.** With `CC(C)CC[CH2][Pb]([CH2]CCC(C)C)([CH2]CCC(C)C)[O]C(=O)C(Cl)(Cl)Cl` as the compound, how does the growth inhibition read?
**A.** 94% (active)

same assay, conditions: S. cerevisiae mlh1 rad18 strain growth inhibition; at 50.0 µM; hits give high values

**Q.** Which growth inhibition does the source give for `C(=P(c1ccccc1)(c1ccccc1)c1ccccc1)[P+](c1ccccc1)(c1ccccc1)c1ccccc1.[Cl][Fe]([Cl])([Cl])[Br]` here?
**A.** 99.4% (active)

**Q.** For `CCC(CO)N=Cc1ccccc1O.CCC(CO)N=Cc1ccccc1O.[Ni]` (stereo unspecified), which growth inhibition is on record?
**A.** 25.5%

**Q.** With `CC(C)CC1N=C(NN=C2CCCCC2)SP1(=O)NNc1ncccn1` (stereo unspecified) as the compound, how does the growth inhibition read?
**A.** -0.1%

**Q.** With `CCCCN(CCCC)CC(O)c1ccc(Cl)c(Cl)c1` (stereo unspecified) as the compound, how does the growth inhibition read?
**A.** 7.75%

**Q.** For `CC(=O)[O][Sn]([c]1ccccc1)([c]1ccccc1)[c]1ccccc1`, which growth inhibition is on record?
**A.** 91.4% (active)

**Q.** Which growth inhibition does the source give for `COc1cc([N+](=O)[O-])c2ncccc2c1[N+](=O)[O-]` here?
**A.** 93.6% (active)

**Q.** For `C[C@]12C=CC(=O)NC[C@@H]1CC[C@@H]1[C@@H]2CC[C@]2(C)[C@@H](OC(=O)COc3ccc(N(CCCl)CCCl)cc3)CC[C@@H]12`, which growth inhibition is on record?
**A.** -7.65%

**Q.** Which growth inhibition does the source give for `CN1c2ccccc2NP1(=S)c1ccccc1` (stereo unspecified) here?
**A.** 83.2% (active)

**Q.** For `CC1=C2C(=CC(C)(C)[C@@H]2O)C(=O)[C@](C)(O)C12CC2`, which growth inhibition is on record?
**A.** 78.3% (active)

**Q.** For `O=c1ccc(=O)[nH][nH]1`, which growth inhibition is on record?
**A.** 10.8% and 16.1% and 6.25%

**Q.** With `Clc1cc[c]([Tl][c]2ccc(Cl)cc2)cc1` as the compound, how does the growth inhibition read?
**A.** -1.3%

**Q.** With `Cc1ccc2c(O)c3c(cc2c1)C(=O)c1c2c(cc(O)c1C3=O)C1(C)OC(O2)C(O)C(N(C)C)C1O` (stereo unspecified) as the compound, how does the growth inhibition read?
**A.** 85.5% (active)

**Q.** With `COc1c[c]([Hg][O]C(C)=O)c(OC)c(NC(=O)CC(C)=O)[c]1[Hg][O]C(C)=O` as the compound, how does the growth inhibition read?
**A.** 88.6% (active)

**Q.** Which growth inhibition does the source give for `CNC(P(=O)([O-])[O-])P(=O)([O-])[O-].N.N.[Pt+2]` here?
**A.** -15.7%

**Q.** Which growth inhibition does the source give for `C[CH2][Sn]1([CH2]C)[O]S(=O)(=O)[O]1` here?
**A.** 53.9%

**Q.** For `CC(C)CCC[C@@H](C)[C@H]1CC[C@H]2[C@@H]3CC=C4C[C@@H](OC(=O)F)CC[C@]4(C)[C@H]3CC[C@]12C`, which growth inhibition is on record?
**A.** 33.7%

**Q.** Which growth inhibition does the source give for `COc1cc(CCN(C)C)c([N+](=O)[O-])cc1OC` here?
**A.** 34.7%

**Q.** For `NC(=O)c1cc([N+](=O)[O-])c(Cl)c([N+](=O)[O-])c1`, which growth inhibition is on record?
**A.** 88.7% (active)

**Q.** With `O=S(=O)(c1ccccc1)N1C2CCCC21` (stereo unspecified) as the compound, how does the growth inhibition read?
**A.** -21.5%

**Q.** Which growth inhibition does the source give for `COC1=C(Cl)C(=O)c2ccccc2C1=O` here?
**A.** 99.4% (active)

**Q.** Which growth inhibition does the source give for `CC(C)CC[CH2][Pb]([CH2]CCC(C)C)([CH2]CCC(C)C)[O]C(=O)C(Cl)(Cl)Cl` here?
**A.** 98.7% (active)
